# Test results: PubChem BioAssay (NCATS)
# Values without a mark were called inactive. Records with an inconclusive call do not appear. A call without a number means that no potency is given here. The source made the active and inactive calls. Unless noted, calls come from the whole dose curve; as a rule, active = well fitted curve in the direction sought with a large enough effect; inconclusive = small, poorly fitted or top-dose-only effect, or another doubt; inactive = no such curve, though single readings can be large; an effect the other way counts as inactive or inconclusive.
# Experiments:
# [1] = target: Lysosomal acid glucosylceramidase (Homo sapiens) (UniProt P04062); experiment: Glucocerebrosidase-p2 (AID 348; in the data active = potency below about 10 µM; note: potency is the fitted concentration of half-maximal effect); conditions: purified GBA, blue fluorogenic substrate, 40 min
# Outline: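 Compounds titrated from 0.6 nM upwards against 0.2 nM enzyme in pH 5.9 citric acid/KH2PO4, taurocholate, tween-20; blue fluorogenic substrate 80 uM, 40 min room temperature, stopped and read Ex 365/Em 440 for AC50.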
# [2] = AP1 Signaling Pathway (AID 357; active = well fitted curve in either direction with a large enough effect, not every such curve was filed as active); conditions: ME-180 AP-1-bla reporter, EGF-induced, beta-lactamase ratio, 5 h; at 7.69 µM (top of the series) unless noted
# Outline: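 ME-180 cells with beta-lactamase reporter under AP-1 response element, stimulated with EC50 EGF; compounds tested in titration series, 5 h at 37 °C. CCF4 substrate added 2.5 h at room temperature; 460/530 nm emission ratio gave %activity and AC50.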
# [3] = target: Cytochrome P450 1A2 (Homo sapiens) (UniProt P05177); experiment: p450-cyp1a2 (AID 410; calls by dose curve)
# Outline: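 20nM CYP1A2 with 100uM Luciferin-ME (at Km) in 100mM KPO4; compound preincubated 10 min, NADPH regeneration added, 60 min at room temperature. Luciferin quantified by luminescence after detection reagent; normalized to 57 uM furafylline.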
# [4] = NFAT Signaling Pathway (AID 444; active = well fitted curve in either direction with a large enough effect, not every such curve was filed as active;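 note: carbachol stimulus at about its EC50 of 1 µM final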); conditions: Jurkat NFAT-bla M1, carbachol, beta-lactamase ratio, 5 h; at 7.69 µM (top of the series) unless noted
# Outline: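 Jurkat cells with NFAT-driven β-lactamase reporter and co-expressed M1 receptor, stimulated with carbachol (final 1 uM, ~EC50), compound titration, 5 h at 37 °C. CCF4 loaded 1 h at RT; 460/530 nm ratio gave %activity and AC50.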
# [5] = Stat Signaling Pathway (AID 446; active = well fitted curve in either direction with a large enough effect, not every such curve was filed as active;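 note: ME-180 cervical cancer cells given 40 pM IL-6 alongside compound; SIE-controlled beta-lactamase reporter measured as 460/530 nm FRET emission ratio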); conditions: ME-180 SIE beta-lactamase reporter, IL-6 stimulated, 5 h; at 7.69 µM (top of the series) unless noted
# Outline: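 ME-180 SIE-bla cells; overnight plating; cpd + IL-6 40 pM, 5 h, 37 C; LiveBLAzer 2.5 h RT; 460/530 nm emission ratio. Normalized to 300 pM IL-6 and 125 nM JAK inhibitor controls.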
# [6] = target: Glucocorticoid receptor (Homo sapiens) (UniProt P04150); experiment: GR-GFP Redistribution (AID 450;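 active = compounds whose dose series gives a full or clear partial fitted curve of increased nuclear translocation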; note: potency is the fitted concentration of half-maximal effect); conditions: U2OS GR-GFP nuclear translocation, laser cytometry, 2 h
# [7] = target: Glucocorticoid receptor (Homo sapiens) (UniProt P04150); experiment: GR-EFC Redistribution (AID 451; calls by dose curve; note: potency is the fitted concentration of half-maximal effect); conditions: CHO-K1 GR-EFC translocation, beta-gal luminescence, 2 h
# Outline: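 CHO-K1 cells expressing nuclear EA and GR-ED fragments of b-gal; compounds titrated up to 46 uM final, 2 h at 37 C. GR nuclear translocation read as complemented b-gal luminescence after 1 h RT detection.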
# [8] = target: Mitogen-activated protein kinase 10 (Mus musculus) (UniProt Q61831); experiment: JNK3 AlphaScreen Assay (AID 530; active = well fitted curve in either direction with a large enough effect, not every such curve was filed as active;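 note: kinase came from lysate of stimulated human HepG2 cells; signal reports phosphorylation of biotinylated GST-cJun 1-79 at Ser73 with 10 µM ATP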)
# Outline: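 Pre-activated (IL-1β/TNFα) JNK3 in HepG2 lysates phosphorylates biotin-GST-cJun(1-79), 10 uM ATP; anti-phospho-cJun(Ser73) AlphaScreen read at room temperature, pH 7.6 Tris buffer. Compounds pre-incubated 15 min as titrations.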
# [9] = target: 3',5'-cyclic-AMP phosphodiesterase 4B (Homo sapiens) (UniProt Q07343); experiment: qHTS Assay for Inhibitors of PDE-IV (AID 607; active = well fitted activation curve with a large enough effect in the main read-out, with a control signal flat, not every such curve was filed as active)
# Outline: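 ACTOne HEK293 cells carry a modified cAMP-gated CNG channel and express endogenous PDE4; plated 1000 cells/well, compounds up to 22.9 uM final. Membrane-potential dye fluorescence (ex 535/em 590) was read; parental cells received 10 uM forskolin + 100 uM RO 20-1724.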
# [10] = target: ATP-dependent 6-phosphofructokinase (Trypanosoma brucei brucei) (UniProt O15648); experiment: qHTS Assay to Find Inhibitors of T. brucei phosphofructokinase: hit validation (AID 492961)
# Outline: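 Luminescence from ADP-Glo reports ADP generated as T. brucei PFK (1.25 nM) phosphorylates 0.5 mM fructose-6-phosphate using 0.1 mM ATP. Reactions ran 45 min at room temperature, pH 8.0.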
# [11] = target: Luciferin 4-monooxygenase (Photinus pyralis) (UniProt P08659); experiment: Biochemical firefly luciferase enzyme assay for NPC (AID 624030);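 note: purified P. pyralis luciferase at 10 nM with luciferin and ATP substrate; nearly all actives have a fitted effect of over 70% in size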
# Outline: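 Purified P. pyralis luciferase at 10 nM in 50 mM Tris Acetate (final), luminescence read within 5 minutes of enzyme addition to compounds. Activity normalised to PTC124 versus DMSO; concentration-response curves classed by r2, magnitude and activity.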
# [12] = S16 Schwann cell PMP22 intronic element beta-lactamase assay (AID 624044; calls by dose curve; note: nearly all actives have a fitted effect of over 15% in size)
# Outline: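 Rat S16 Schwann cells with beta-Lac driven by a PMP22 intronic element, compound-treated 24 h at 37 °C. LiveBLAzer FRET B/G read: 460 nm normalized to potassium clavulanate vs DMSO; 535 nm FRET as viability; concentration-effect curves classified.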
# [13] = qHTS profiling for inhibitors of Plasmodium falciparum proliferation (AID 504749); note: nearly all actives have a fitted effect of over 60% in size; note: potency is the fitted concentration of half-maximal effect; conditions: P. falciparum in erythrocytes, SYBR Green DNA, 72 h, at 28.7 µM (top of the series)
# Outline: (§1)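 P. falciparum-infected erythrocytes (0.3% parasitemia, 2.5% hematocrit) incubated with compound 72 h at 37 C, 5% CO2. Parasite DNA detected by SYBR Green after lysis, overnight at room temperature; normalised to 0.29 uM artemisinin and DMSO.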
# 7G8 = experiment: as above; conditions: P. falciparum in erythrocytes, SYBR Green DNA, 72 h; series mostly up to 28.7 µM
# Outline: as §1
# AA1029 = experiment: as above; conditions: P. falciparum in erythrocytes, SYBR Green DNA, 72 h; series mostly up to 28.7 µM
# Outline: as §1
# AS120 = experiment: as above; conditions: P. falciparum in erythrocytes, SYBR Green DNA, 72 h; series mostly up to 28.7 µM
# Outline: as §1
# ATS95 = experiment: as above; conditions: P. falciparum in erythrocytes, SYBR Green DNA, 72 h; series mostly up to 28.7 µM
# Outline: as §1
# C2A = experiment: as above; conditions: P. falciparum in erythrocytes, SYBR Green DNA, 72 h; series mostly up to 28.7 µM
# Outline: as §1
# CP185 = experiment: as above; conditions: P. falciparum in erythrocytes, SYBR Green DNA, 72 h; series mostly up to 28.7 µM
# Outline: as §1
# CP192 = experiment: as above; conditions: P. falciparum in erythrocytes, SYBR Green DNA, 72 h; series mostly up to 28.7 µM
# Outline: as §1
# CP194 = experiment: as above; conditions: P. falciparum in erythrocytes, SYBR Green DNA, 72 h; series mostly up to 28.7 µM
# Outline: as §1
# CP201 = experiment: as above; conditions: P. falciparum in erythrocytes, SYBR Green DNA, 72 h; series mostly up to 28.7 µM
# Outline: as §1
# CP203 = experiment: as above; conditions: P. falciparum in erythrocytes, SYBR Green DNA, 72 h; series mostly up to 28.7 µM
# Outline: as §1
# CP211 = experiment: as above; conditions: P. falciparum in erythrocytes, SYBR Green DNA, 72 h; series mostly up to 28.7 µM
# Outline: as §1
# CP215 = experiment: as above; conditions: P. falciparum in erythrocytes, SYBR Green DNA, 72 h; series mostly up to 28.7 µM
# Outline: as §1
# CP217 = experiment: as above; conditions: P. falciparum in erythrocytes, SYBR Green DNA, 72 h; series mostly up to 28.7 µM
# Outline: as §1
# CP237 = experiment: as above; conditions: P. falciparum in erythrocytes, SYBR Green DNA, 72 h; series mostly up to 28.7 µM
# Outline: as §1
# CP238 = experiment: as above; conditions: P. falciparum in erythrocytes, SYBR Green DNA, 72 h; series mostly up to 28.7 µM
# Outline: as §1
# Chain of Glucocorticoid receptor (Homo sapiens) (P04150 whole entry, looked up, the tested form may be a part): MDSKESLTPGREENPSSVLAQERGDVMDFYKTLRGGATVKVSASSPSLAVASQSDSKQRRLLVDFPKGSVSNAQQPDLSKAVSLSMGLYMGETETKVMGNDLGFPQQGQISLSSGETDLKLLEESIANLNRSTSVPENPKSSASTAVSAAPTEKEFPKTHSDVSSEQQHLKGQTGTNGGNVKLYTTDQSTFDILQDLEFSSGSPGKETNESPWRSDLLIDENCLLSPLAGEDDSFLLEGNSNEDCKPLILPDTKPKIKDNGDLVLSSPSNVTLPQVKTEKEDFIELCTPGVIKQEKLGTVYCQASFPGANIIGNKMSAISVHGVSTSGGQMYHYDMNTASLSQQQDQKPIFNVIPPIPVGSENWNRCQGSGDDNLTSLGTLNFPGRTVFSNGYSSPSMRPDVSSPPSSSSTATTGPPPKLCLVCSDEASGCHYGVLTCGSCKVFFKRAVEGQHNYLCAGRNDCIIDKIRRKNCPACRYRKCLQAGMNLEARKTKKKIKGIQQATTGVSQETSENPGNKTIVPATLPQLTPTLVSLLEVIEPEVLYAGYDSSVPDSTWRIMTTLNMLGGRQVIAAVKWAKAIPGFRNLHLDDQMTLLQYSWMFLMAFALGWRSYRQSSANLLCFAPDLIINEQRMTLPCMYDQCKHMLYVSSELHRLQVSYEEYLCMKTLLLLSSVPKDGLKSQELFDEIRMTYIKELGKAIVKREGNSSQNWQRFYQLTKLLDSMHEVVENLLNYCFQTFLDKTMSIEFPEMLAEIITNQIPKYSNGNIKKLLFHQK
# Chain of Lysosomal acid glucosylceramidase (Homo sapiens) (P04062 whole entry, looked up): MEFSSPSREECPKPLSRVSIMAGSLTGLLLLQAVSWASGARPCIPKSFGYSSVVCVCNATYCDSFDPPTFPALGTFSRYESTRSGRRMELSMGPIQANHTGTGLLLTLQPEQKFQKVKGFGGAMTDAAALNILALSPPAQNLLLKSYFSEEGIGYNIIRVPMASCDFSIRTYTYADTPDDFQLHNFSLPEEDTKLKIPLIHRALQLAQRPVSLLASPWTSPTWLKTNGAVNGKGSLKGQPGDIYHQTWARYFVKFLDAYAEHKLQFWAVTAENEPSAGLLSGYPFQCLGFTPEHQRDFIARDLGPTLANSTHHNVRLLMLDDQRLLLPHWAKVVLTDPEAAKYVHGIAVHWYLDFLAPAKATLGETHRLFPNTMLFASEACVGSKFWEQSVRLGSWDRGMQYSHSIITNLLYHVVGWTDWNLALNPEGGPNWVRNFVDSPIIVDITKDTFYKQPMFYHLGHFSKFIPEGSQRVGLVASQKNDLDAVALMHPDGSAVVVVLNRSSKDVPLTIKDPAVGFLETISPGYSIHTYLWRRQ
# Chain of 3',5'-cyclic-AMP phosphodiesterase 4B (Homo sapiens) (Q07343 whole entry, looked up): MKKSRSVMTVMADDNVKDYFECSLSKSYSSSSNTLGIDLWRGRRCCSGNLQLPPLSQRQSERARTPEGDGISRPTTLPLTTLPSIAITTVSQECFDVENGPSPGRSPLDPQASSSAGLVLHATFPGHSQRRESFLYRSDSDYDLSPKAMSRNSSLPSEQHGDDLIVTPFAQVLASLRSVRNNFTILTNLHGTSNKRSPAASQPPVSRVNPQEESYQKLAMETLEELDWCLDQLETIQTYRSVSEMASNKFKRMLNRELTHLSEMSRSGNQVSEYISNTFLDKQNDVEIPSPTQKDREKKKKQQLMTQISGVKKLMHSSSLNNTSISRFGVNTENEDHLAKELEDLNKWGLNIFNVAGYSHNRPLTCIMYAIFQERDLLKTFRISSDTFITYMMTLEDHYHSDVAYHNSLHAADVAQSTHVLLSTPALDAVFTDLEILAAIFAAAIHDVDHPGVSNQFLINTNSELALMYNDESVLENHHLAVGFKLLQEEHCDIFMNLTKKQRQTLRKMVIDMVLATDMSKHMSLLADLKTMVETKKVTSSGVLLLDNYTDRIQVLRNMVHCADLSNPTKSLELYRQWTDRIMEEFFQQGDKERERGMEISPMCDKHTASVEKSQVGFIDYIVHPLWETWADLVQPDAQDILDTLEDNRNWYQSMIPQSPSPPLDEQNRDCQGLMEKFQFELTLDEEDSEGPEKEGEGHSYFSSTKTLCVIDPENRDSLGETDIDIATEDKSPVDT
# Chain of Luciferin 4-monooxygenase (Photinus pyralis) (P08659 whole entry, looked up): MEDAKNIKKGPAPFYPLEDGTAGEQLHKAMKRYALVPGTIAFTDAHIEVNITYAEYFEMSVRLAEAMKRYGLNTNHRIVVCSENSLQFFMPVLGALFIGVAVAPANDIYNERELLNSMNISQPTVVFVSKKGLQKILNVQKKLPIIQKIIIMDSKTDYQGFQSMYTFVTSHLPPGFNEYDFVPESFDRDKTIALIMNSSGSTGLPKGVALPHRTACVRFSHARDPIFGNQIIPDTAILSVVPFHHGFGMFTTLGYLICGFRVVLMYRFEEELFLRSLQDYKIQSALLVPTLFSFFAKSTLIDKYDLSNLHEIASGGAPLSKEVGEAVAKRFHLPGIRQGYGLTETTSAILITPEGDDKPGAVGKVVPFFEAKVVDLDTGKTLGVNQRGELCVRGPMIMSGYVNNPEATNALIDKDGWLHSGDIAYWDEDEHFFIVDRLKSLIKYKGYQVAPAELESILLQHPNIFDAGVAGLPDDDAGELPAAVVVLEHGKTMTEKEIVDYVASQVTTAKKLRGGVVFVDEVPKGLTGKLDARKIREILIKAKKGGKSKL
# Chain of Cytochrome P450 1A2 (Homo sapiens) (P05177 whole entry, looked up): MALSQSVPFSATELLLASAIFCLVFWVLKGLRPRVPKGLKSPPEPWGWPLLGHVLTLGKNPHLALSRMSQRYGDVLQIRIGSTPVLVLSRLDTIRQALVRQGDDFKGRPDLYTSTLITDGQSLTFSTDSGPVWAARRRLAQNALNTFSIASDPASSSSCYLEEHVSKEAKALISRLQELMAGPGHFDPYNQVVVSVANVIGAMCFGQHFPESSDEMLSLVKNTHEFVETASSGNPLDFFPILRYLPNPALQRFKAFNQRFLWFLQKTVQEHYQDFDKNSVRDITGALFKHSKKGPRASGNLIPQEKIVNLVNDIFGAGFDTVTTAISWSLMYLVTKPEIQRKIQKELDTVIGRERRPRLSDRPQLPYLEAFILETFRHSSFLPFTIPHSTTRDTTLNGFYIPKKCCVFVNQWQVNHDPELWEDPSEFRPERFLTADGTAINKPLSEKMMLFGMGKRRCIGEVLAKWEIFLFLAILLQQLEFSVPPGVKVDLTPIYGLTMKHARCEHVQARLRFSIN
# Chain of ATP-dependent 6-phosphofructokinase (Trypanosoma brucei brucei) (O15648 whole entry, looked up): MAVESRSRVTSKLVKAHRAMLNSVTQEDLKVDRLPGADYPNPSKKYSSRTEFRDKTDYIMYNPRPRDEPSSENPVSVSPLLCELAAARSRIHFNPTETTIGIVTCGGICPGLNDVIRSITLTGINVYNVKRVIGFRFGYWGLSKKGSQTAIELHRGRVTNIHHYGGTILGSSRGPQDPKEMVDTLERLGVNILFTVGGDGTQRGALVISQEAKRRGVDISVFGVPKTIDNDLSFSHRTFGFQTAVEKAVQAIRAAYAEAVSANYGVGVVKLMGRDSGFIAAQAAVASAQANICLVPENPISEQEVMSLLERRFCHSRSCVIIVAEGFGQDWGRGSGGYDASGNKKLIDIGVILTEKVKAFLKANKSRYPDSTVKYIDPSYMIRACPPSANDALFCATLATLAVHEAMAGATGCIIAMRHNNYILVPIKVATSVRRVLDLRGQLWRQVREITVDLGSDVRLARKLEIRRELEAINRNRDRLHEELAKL
smiles,measurement,setting,value
C[C@]12CC[C@H]3c4ccc(O)cc4CC[C@@H]3[C@H]1CC[C@@H]2OC(=O)CCC1CCCC1,Potency,[1],> 11.4 µM
same,"activity change, negative = inhibition",[2],-8.48%
same,Potency,[3],inactive
same,"activity change, negative = inhibition",[4],-0.474%
same,"activity, negative = inhibition",[5],1.67%
same,Potency,[6],> 46 µM
same,Potency,[7],> 9.22 µM
same,Potency,[8],inactive
same,Potency,[9],inactive
same,outcome,[10],inactive
same,outcome,[11],inactive
same,outcome,[12],inactive
same,"activity, negative = inhibition",[13]; parasite line A,5.91%
same,"activity, negative = inhibition",[13]; parasite line B,2.07%
same,Potency,7G8,4.47 µM (active)
same,Potency,AA1029,inactive
same,Potency,AS120,inactive
same,Potency,ATS95,inactive
same,Potency,C2A,inactive
same,Potency,CP185,inactive
same,Potency,CP192,inactive
same,Potency,CP194,inactive
same,Potency,CP201,inactive
same,Potency,CP203,inactive
same,Potency,CP211,inactive
same,Potency,CP215,inactive
same,Potency,CP217,inactive
same,Potency,CP237,8.91 µM (active)
same,Potency,CP238,inactive
